Data on seven molecules can be found in PubChem BioAssay (NCI).

Where “and” joins values, the source holds several entries; their conditions need not be identical. Identical values can stand only once. About 83,000 compounds went through this panel and 20% of them were active in at least one assay; those are over-represented in the sample as a whole.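 Plates (96-well) were seeded with cells, treated with compound at one concentration, and incubated for 48 hours before percent growth was determined.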 Calls of active or inactive are those of the source. The calls were made as follows: active = growth percent below 10; inactive = the rest.

Some test systems named below: NCI-H23 lung; NCI-H226 lung; NCI-H322M lung; HOP-62 NSCLC; NCI-H460 lung; HOP-92 NSCLC; NCI-H522 lung; A549/ATCC NSCLC; 786-0 renal; COLO 205 colon; DU-145 prostate; K-562 leukemia; MALME-3M melanoma; MDA-MB-231 breast; RXF 393 renal; SF-268 CNS; SF-295 CNS; SF-539 CNS; UACC-257 melanoma; M14 melanoma.
Assay in all cases: NCI-60 one-dose screen, 48 h (100 = growth as untreated, 0 = no growth, -100 = all killed)
What all share (conditions): 10 µM unless noted

Turning to `O=C1C=C(Nc2ccccc2)c2ncccc2C1=O`, the growth in the assay on NCI-H23 lung was -43.1% (active); with NCI-H226 lung it was -46.6% (active); with NCI-H322M lung, -97.5% (active); with HOP-62 NSCLC, -90.4% (active); in the assay with NCI-H460 lung, -69.4% (active); in the assay with HOP-92 NSCLC, -79.9% (active). The growth in the assay with NCI-H522 lung was -75.3% (active); in the assay with A549/ATCC NSCLC, -49% (active); with 786-0 renal, -91.9% (active); in the assay on COLO 205 colon, -76.6% (active); in the assay on DU-145 prostate it was -95.4% (active); in the assay on K-562 leukemia it was -48% (active). Moreover, the growth in the assay with MALME-3M melanoma is -91.3% (active); with MDA-MB-231 breast it was -18% (active); in the assay on RXF 393 renal, -96.4% (active); with SF-268 CNS it was -61.9% (active); in the assay with SF-295 CNS, -97.5% (active); with SF-539 CNS, -87.3% (active). Moreover, the growth with UACC-257 melanoma was -97.7% (active); with M14 melanoma, -86.3% (active).

Take `COC1/C=C/OC2(C)Oc3c(C)c(O)c4c(O)c(c(C=NOC(c5ccccc5)c5ccccc5)c(O)c4c3C2=O)NC(=O)/C(C)=C/C=C/C(C)C(O)C(C)C(O)C(C)C(OC(C)=O)C1C` (stereo not given): the growth in the assay on NCI-H23 lung was 21.8% (inactive); in the assay with NCI-H226 lung, 20.3% (inactive); in the assay on NCI-H322M lung it was 47.4% (inactive); in the assay on HOP-62 NSCLC, -89.5% (active); in the assay on NCI-H460 lung it was 2.85% (active); in the assay with HOP-92 NSCLC, -8.12% (active). Besides, the growth with NCI-H522 lung was 13% (inactive); in the assay on A549/ATCC NSCLC, 16.3% (inactive); with 786-0 renal, 12.2% (inactive); with COLO 205 colon, -88.2% (active); with DU-145 prostate, 37.9% (inactive); with K-562 leukemia, 17.1% (inactive). Further, the growth with MALME-3M melanoma is 23.5% (inactive); in the assay with MDA-MB-231 breast, 8.78% (active); in the assay with RXF 393 renal it was -3.93% (active); in the assay on SF-268 CNS, 44.2% (inactive); with SF-295 CNS it was 1.59% (active); with SF-539 CNS, 31.3% (inactive). For the same molecule, the values for the growth with UACC-257 melanoma and in the assay with M14 melanoma were 12.2% (inactive) and 23.2% (inactive), respectively.

As to `CCCCCCNC(=O)Oc1ccc(/C(=C(/CC)Cc2ccccc2)c2ccc(OCCCN(C)C)cc2)cc1`, the growth with NCI-H23 lung is 79% (inactive); with NCI-H226 lung, 95.5% (inactive); with NCI-H322M lung, 89.3% (inactive); in the assay with HOP-62 NSCLC it was 83.2% (inactive); with NCI-H460 lung it was 40.2% (inactive); in the assay with HOP-92 NSCLC it was 54.3% (inactive). Besides, the growth in the assay on NCI-H522 lung is 89% (inactive); in the assay with A549/ATCC NSCLC, 71.6% (inactive); in the assay on 786-0 renal, 68.8% (inactive); with COLO 205 colon, 65.6% (inactive); in the assay on DU-145 prostate, 89.4% (inactive); with K-562 leukemia, 7.11% (active). The growth in the assay on MALME-3M melanoma is 83.3% (inactive); in the assay with MDA-MB-231 breast, 67.5% (inactive); in the assay on RXF 393 renal it was 80.3% (inactive); with SF-268 CNS it was 80.8% (inactive); with SF-295 CNS, 116% (inactive); in the assay with SF-539 CNS it was 99.1% (inactive). Further, the growth in the assay with UACC-257 melanoma was 80.8% (inactive); with M14 melanoma, 85.2% (inactive).

`COc1nc2ccc(C)cc2cc1/C=[N+](\[O-])c1ccccc1`: the growth in the assay with NCI-H23 lung was 93.8% (inactive); in the assay with NCI-H226 lung, 73.6% (inactive); with NCI-H322M lung it was 85.1% (inactive); with HOP-62 NSCLC, 81.7% (inactive); with NCI-H460 lung, 98.9% (inactive); in the assay with HOP-92 NSCLC, 72.5% (inactive). Besides, the growth with NCI-H522 lung is 84.6% (inactive); in the assay with A549/ATCC NSCLC, 92.4% (inactive); with 786-0 renal, 103% (inactive); in the assay with COLO 205 colon, 96% (inactive); with DU-145 prostate, 95.5% (inactive); in the assay with K-562 leukemia, 33.6% (inactive). Further, the growth was 94% (inactive) with MALME-3M melanoma; 78% (inactive) with MDA-MB-231 breast; 101% (inactive) with RXF 393 renal; 86.2% (inactive) in the assay on SF-268 CNS; 90.3% (inactive) in the assay on SF-295 CNS; 89.8% (inactive) in the assay on SF-539 CNS. Also, the growth is 95.7% (inactive) with UACC-257 melanoma and 86.8% (inactive) in the assay with M14 melanoma.

On to `Fc1ccccc1-c1cnn2cc(-c3ccccc3)cnc12`, for which the growth with NCI-H23 lung was 95.5% (inactive); in the assay on NCI-H226 lung, 94.3% (inactive); in the assay with NCI-H322M lung, 95.5% (inactive); with HOP-62 NSCLC it was 103% (inactive); in the assay on NCI-H460 lung, 98.2% (inactive); with HOP-92 NSCLC, 100% (inactive). Further, the growth was 97.7% (inactive) in the assay with NCI-H522 lung; 94.2% (inactive) in the assay on A549/ATCC NSCLC; 97.2% (inactive) with 786-0 renal; 118% (inactive) in the assay on COLO 205 colon; 110% (inactive) in the assay on DU-145 prostate; 83.5% (inactive) in the assay with K-562 leukemia. The growth in the assay with MALME-3M melanoma is 109% (inactive); with MDA-MB-231 breast, 108% (inactive); in the assay on RXF 393 renal it was 94.9% (inactive); in the assay with SF-268 CNS, 88.9% (inactive); in the assay on SF-295 CNS, 98.2% (inactive); in the assay on SF-539 CNS it was 103% (inactive). Besides, the growth with UACC-257 melanoma is 110% (inactive); in the assay on M14 melanoma, 105% (inactive).

As for `Clc1ccc2c(c1)N(c1ncnc3ccc(-c4cnc5[nH]ccc5c4)cc13)CC2`, the growth is 40.6% (inactive) in the assay on NCI-H23 lung; 40.9% (inactive) in the assay on NCI-H226 lung; 41.3% (inactive) in the assay on NCI-H322M lung; 13.8% (inactive) in the assay with HOP-62 NSCLC; 16.5% (inactive) with NCI-H460 lung; 14.8% (inactive) with HOP-92 NSCLC. Also, the growth in the assay with NCI-H522 lung was 30.6% (inactive); in the assay on A549/ATCC NSCLC, 21.4% (inactive); in the assay on 786-0 renal it was 24.5% (inactive); in the assay on COLO 205 colon it was 45.1% (inactive); in the assay with DU-145 prostate it was 27.6% (inactive); with K-562 leukemia, 5.53% (active). Moreover, the growth in the assay on MALME-3M melanoma was 7.46% (active); with MDA-MB-231 breast, 35.6% (inactive); in the assay with RXF 393 renal it was 4.78% (active); in the assay on SF-268 CNS it was 39.8% (inactive); in the assay with SF-295 CNS, 19.7% (inactive); in the assay on SF-539 CNS it was 27.5% (inactive). Moreover, the values for the growth in the assay on UACC-257 melanoma and in the assay with M14 melanoma were 34.4% (inactive) and 8.89% (active), respectively.

Consider `O=c1c2c([nH]c3ccccc13)CCCC2`, for which the growth is 100% (inactive) and 68.1% (inactive) in the assay on NCI-H23 lung; 100% (inactive) with NCI-H226 lung; 113% (inactive) and 77.7% (inactive) in the assay on NCI-H322M lung; 98.5% (inactive) and 40.1% (inactive) in the assay on HOP-62 NSCLC; 99.8% (inactive) and 22.8% (inactive) in the assay on NCI-H460 lung; 83.9% (inactive) and 52.4% (inactive) in the assay on HOP-92 NSCLC. In addition, the growth was 92.4% (inactive) and 37.6% (inactive) with NCI-H522 lung; 93.8% (inactive) and 56.3% (inactive) in the assay on A549/ATCC NSCLC; 107% (inactive) and 74.3% (inactive) with 786-0 renal; 94.5% (inactive) and 8.36% (active) with COLO 205 colon; 106% (inactive) and 70.7% (inactive) in the assay with DU-145 prostate; 95.9% (inactive) and 11.3% (inactive) in the assay on K-562 leukemia. Further, the growth in the assay on MALME-3M melanoma is 104% (inactive) and 36.8% (inactive); in the assay on MDA-MB-231 breast, 95.8% (inactive) and 54.9% (inactive); in the assay on RXF 393 renal it was 105% (inactive) and 63.4% (inactive); in the assay on SF-268 CNS, 98.8% (inactive) and 53.2% (inactive); with SF-295 CNS, 95.4% (inactive) and 13.1% (inactive); with SF-539 CNS, 99.5% (inactive) and 46% (inactive). Also, the growth with UACC-257 melanoma was 100% (inactive) and 58.8% (inactive); in the assay with M14 melanoma, 98.5% (inactive) and 15.6% (inactive).
